This note sets out measurements from PubChem BioAssay (NCI).

This is part of a sample that, as a whole, favours compounds with a hit. Of some 83,000 tested, about 20% had one in any assay.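 Treatment: one concentration, 48 hours, 96-well format. Scoring: percent growth, with anything below 10 considered active.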 A number with no mark means an inactive call. Activity calls are given as the source filed them.

The subject of one assay is BT-549 breast. Kind of assay: NCI-60 one-dose screen, 48 h (100 = growth as untreated, 0 = no growth, -100 = all killed). As to conditions: 10 µM unless noted.
`O=S(=O)(NCCNc1nccc(-n2cnc3ccccc32)n1)c1ccc(C(F)(F)F)cc1`: the growth was 53.1%.

For `CC(C)(C)c1ccc(C(=O)Nc2sc3c(c2C(N)=O)CC/C(=N\O)C3)cc1`, the growth was 16.2%.

Consider `CC(=O)c1nnn(-c2c(C(=O)n3nc(C)cc3C)sc(=S)n2-c2ccccc2)c1C`, for which the growth is 92.2%.

As to `CNC(=O)c1c(NC(=O)c2ccccc2C(F)(F)F)sc2c1CCC(=O)C2`, the growth was 27.2%.

`O=C(NNc1nc2cc(F)c(F)cc2n2cccc12)c1cnccn1`: the growth is 43.7%.

As to `COc1cc(Nc2c(C#N)cnn3cc(-c4cnn(CC(C)(C)O)c4)cc23)ccc1Cl`, the growth is 85.5%.

With `CCCCCCCn1cc2c(N[C@H](C)c3ccccc3)ncnc2n1`, the growth is 102%.

As to `O=C(Cn1cc(-c2ccccc2)nn1)Nc1nc(-c2ccc(Cl)cc2)cs1`, the growth was 98.1%.

`CCOC(=O)C(=O)CC(=O)N1C(=S)NC(=O)C1CC(C)C` (stereo not given): the growth was 87.5%.

As for `O=C1Nc2ccccc2/C1=C/c1ccc(CO)n1-c1ccc(Cl)cc1`, the growth is 55.3%.

On to `CCO/C=N/C1=C(C#N)C(c2ccc(OC)cc2)c2sc3c(CC)cccc3c2O1` (stereo not given), for which the growth was 63%.

Consider `O=C1[C@@H]2Cc3c([nH]c4ccccc34)[C@H](c3c(Cl)cccc3Cl)N2C(=O)CN1C1CCN(CC2CCCCC2)CC1`, for which the growth was 63.2%.

On to `Cc1nn(-c2ccccc2)c2ncnc(N/N=C/c3cccc(O)c3)c12`, for which the growth is 46.8%.

With `CS(=O)(=O)Nc1cc(-c2ccc3ncc(C#N)c(NCc4cccc(F)c4)c3c2)cnc1Cl`, the growth is -17.4% (active).

For `Cc1ccc(-n2cc(/C=C/C(=O)c3ccc(O)cc3)c(-c3ccc(S(C)(=O)=O)cc3)n2)cc1`, the growth was 70.9%.

In the case of `CC1(C)NCCC[C@]2(C)[C@H]3C/C(=N\O)C4[C@@H]5C[C@@](C)(CO)CC[C@]5(C)CC[C@@]4(C)[C@]3(C)CC[C@@H]12` (stereo not given in full), the growth is 97.6%.

In the case of `C#CCNC1CCC(c2csc(C#C)n2)=C1C` (stereo not given), the growth was 86.3%.

Consider `NS(=O)(=O)c1ccc(Nc2nc(Nc3ccccc3)nc3nnc(SCC(=O)NC4CCCCC4)n23)cc1`, for which the growth was 104%.

For `O=C(CNc1nc(-c2cccc([N+](=O)[O-])c2)cs1)Nc1cccc([N+](=O)[O-])c1`, the growth was 15.2%.

Regarding `O=C(CSc1nc2ccccc2c(=O)n1-c1ccc(Cl)cc1)N/N=C/c1ccc(N2CCCCC2)cc1`, the growth is 104%.

In the case of `O=C(c1ccc(Cl)cc1)C1[C@H](c2ccc(Cl)cc2)[C@@H](c2ccccc2)NC12C(=O)Nc1ccccc12` (stereo not given in full), the growth was 96.1%.

Regarding `CC(=O)c1ccc(Nc2nc(SCC(C)C)nc(-c3ccc(F)cc3)c2C#N)cc1`, the growth was 110%.

As for `Fc1ccc(-c2cc3nc(C(Cl)Cl)nc(-c4ccc(F)cc4)n3n2)cc1`, the growth was 47%.

As to `CNc1ncc2cc(-c3ccc(-c4ncccc4F)cc3Cl)c(=O)n(CC3OCC(N)CO3)c2n1` (stereo not given), the growth is 82.1%.

Consider `C#C[C@]1(O)CC[C@H]2[C@@H]3CC=C4c5sc(-c6ccc7c(c6)OCO7)nc5CC[C@]4(C)[C@H]3CC[C@@]21C`, for which the growth is 26.1%.

With `C=CCn1c(SCC(=O)Nc2ccc(C(=O)/C=C/c3ccc(C)cc3)cc2)nnc1-c1c[nH]c2ccccc12`, the growth was 107%.

Another assay concerns MDA-MB-435 melanoma. Described as above. Conditions: 10 µM unless noted.
For `O=S(=O)(NCCNc1nccc(-n2cnc3ccccc32)n1)c1ccc(Br)cc1`, the growth was 108%.

For the compound `NS(=O)(=O)c1ccc(Nc2nc(N/N=C/c3ccccn3)nc(Nc3ccccc3)n2)cc1`, the growth was -84.9% (active).

For the compound `NC(N)=Nc1ccc(Oc2cccc(Nc3ccc(Br)c(C(F)(F)F)c3)c2)cc1`, the growth was 8.6% (active).

For `O=c1[nH]c2ccccc2cc1CSc1ccccc1Nc1nccc(-c2ccc(Cl)cc2)n1`, the growth was 99.9%.

For `COc1ccccc1C(=O)Nc1cccc2c1C(=O)C(=O)C=C2`, the growth was 96.8%.

In the case of `CCO/C=N/C1=C(C#N)C(c2ccc(F)cc2)c2sc3c(C)cccc3c2O1` (stereo not given), the growth is -31.2% (active).

For the compound `O=C(NNc1nc2cc(F)ccc2n2c(CN3CCCC3)ccc12)c1cnccn1`, the growth was 34.4%.

For the compound `COc1cc(-c2nn(C(C)(C)C)cc2-c2ccnc(NCCCNS(=O)(=O)c3ccccc3)n2)ccc1Cl`, the growth is 84%.

As to `O=C(NCc1ncc[nH]1)c1ccc(-c2nc3ccc4[nH]ncc4c3c3c2CCCC3)cc1`, the growth was 14.6%.

Turning to `O=C(NNc1nc2cc(F)ccc2n2c(CO)ccc12)c1cnccn1`, the growth is 27.3%.

`O=[N+]([O-])c1cc(/C=N/Nc2nc(N/N=C/c3ccc(Cl)c([N+](=O)[O-])c3)nc(N3CCCCC3)n2)ccc1Cl`: the growth is 92.3%.

Regarding `COc1c(N2CC3CCCNC3C2)c(F)cc2c(=O)c(C(=O)N/N=C/c3ccccc3)cn(C3CC3)c12` (stereo not given), the growth was 101%.

Regarding `O=C(CNc1nc(-c2cccc([N+](=O)[O-])c2)cs1)Nc1cccc(Cl)c1`, the growth was 105%.

Take `O=S(=O)(NCCNc1nccc(-n2cnc3ccccc32)n1)c1ccc(C(F)(F)F)cc1`: the growth is 64.4%.

For the compound `CC(C)(C)c1ccc(C(=O)Nc2sc3c(c2C(N)=O)CC/C(=N\O)C3)cc1`, the growth was 13.6%.

In the case of `CC(=O)c1nnn(-c2c(C(=O)n3nc(C)cc3C)sc(=S)n2-c2ccccc2)c1C`, the growth is 108%.

Take `CNC(=O)c1c(NC(=O)c2ccccc2C(F)(F)F)sc2c1CCC(=O)C2`: the growth was 37.5%.

Consider `O=C(NNc1nc2cc(F)c(F)cc2n2cccc12)c1cnccn1`, for which the growth is 37.1%.

Turning to `COc1cc(Nc2c(C#N)cnn3cc(-c4cnn(CC(C)(C)O)c4)cc23)ccc1Cl`, the growth is 38.3%.

With `CCCCCCCn1cc2c(N[C@H](C)c3ccccc3)ncnc2n1`, the growth was 103%.

With `O=C(Cn1cc(-c2ccccc2)nn1)Nc1nc(-c2ccc(Cl)cc2)cs1`, the growth is 95.7%.

Regarding `CCOC(=O)C(=O)CC(=O)N1C(=S)NC(=O)C1CC(C)C` (stereo not given), the growth was 99.9%.

Turning to `O=C1Nc2ccccc2/C1=C/c1ccc(CO)n1-c1ccc(Cl)cc1`, the growth is -25.5% (active).

Turning to `CCO/C=N/C1=C(C#N)C(c2ccc(OC)cc2)c2sc3c(CC)cccc3c2O1` (stereo not given), the growth is -39.2% (active).

`O=C1[C@@H]2Cc3c([nH]c4ccccc34)[C@H](c3c(Cl)cccc3Cl)N2C(=O)CN1C1CCN(CC2CCCCC2)CC1`: the growth was 73.6%.

For the compound `Cc1nn(-c2ccccc2)c2ncnc(N/N=C/c3cccc(O)c3)c12`, the growth is 3.94% (active).

With `CS(=O)(=O)Nc1cc(-c2ccc3ncc(C#N)c(NCc4cccc(F)c4)c3c2)cnc1Cl`, the growth is 5.21% (active).

On to `Cc1ccc(-n2cc(/C=C/C(=O)c3ccc(O)cc3)c(-c3ccc(S(C)(=O)=O)cc3)n2)cc1`, for which the growth is 1.81% (active).

`CC1(C)NCCC[C@]2(C)[C@H]3C/C(=N\O)C4[C@@H]5C[C@@](C)(CO)CC[C@]5(C)CC[C@@]4(C)[C@]3(C)CC[C@@H]12` (stereo not given in full): the growth was 111%.

`C#CCNC1CCC(c2csc(C#C)n2)=C1C` (stereo not given): the growth was 99.2%.

Consider `NS(=O)(=O)c1ccc(Nc2nc(Nc3ccccc3)nc3nnc(SCC(=O)NC4CCCCC4)n23)cc1`, for which the growth is 110%.

As for `O=C(CNc1nc(-c2cccc([N+](=O)[O-])c2)cs1)Nc1cccc([N+](=O)[O-])c1`, the growth is -15.5% (active).

Take `O=C(CSc1nc2ccccc2c(=O)n1-c1ccc(Cl)cc1)N/N=C/c1ccc(N2CCCCC2)cc1`: the growth was 86.9%.

`O=C(c1ccc(Cl)cc1)C1[C@H](c2ccc(Cl)cc2)[C@@H](c2ccccc2)NC12C(=O)Nc1ccccc12` (stereo not given in full): the growth was 49.1%.

As to `CC(=O)c1ccc(Nc2nc(SCC(C)C)nc(-c3ccc(F)cc3)c2C#N)cc1`, the growth is 111%.

Turning to `Fc1ccc(-c2cc3nc(C(Cl)Cl)nc(-c4ccc(F)cc4)n3n2)cc1`, the growth was 14.6%.

For `CNc1ncc2cc(-c3ccc(-c4ncccc4F)cc3Cl)c(=O)n(CC3OCC(N)CO3)c2n1` (stereo not given), the growth was 105%.

`C#C[C@]1(O)CC[C@H]2[C@@H]3CC=C4c5sc(-c6ccc7c(c6)OCO7)nc5CC[C@]4(C)[C@H]3CC[C@@]21C`: the growth is -6.66% (active).

On to `C=CCn1c(SCC(=O)Nc2ccc(C(=O)/C=C/c3ccc(C)cc3)cc2)nnc1-c1c[nH]c2ccccc12`, for which the growth is 96.7%.
